PubChem BioAssay AID449762 (Southern Research Specialized Biocontainment Screening …, 2010)
The whole screen tested about 330,000 compounds, of which about 1,900 (0.58%) were called active. Roughly 4% stayed inconclusive and do not appear here. Rule as the data show it: inconclusive = inhibition above about 70% without an active follow-up result; inactive = below that. These entries were drawn from the full list. Results with a measured potency or affinity are listed apart.

Experiment: M. tuberculosis growth inhibition, HTS (AID 449762);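 also: bacterial growth assessed after seven days of incubation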
Conditions: M. tuberculosis H37Rv growth inhibition, 7H9 media; at 25 µM; active compounds read high

Structure (SMILES)	inhibition
COc1ccc(/C(C)=N/N2CCCCC2)c(O)c1	0.48% (inactive)
Cc1nn(Cc2ccc(Cl)cc2Cl)c(C)c1NC(=O)Cn1nc([N+](=O)[O-])c(Cl)c1C	5.47% (inactive)
S=C(NCc1ccc2c(c1)OCO2)NCc1ccc2c(c1)OCO2	2.49% (inactive)
S=C(NCc1ccccc1)NCc1ccc2c(c1)OCO2	13% (inactive)
CN1/C(=C\C(=O)COC(=O)c2ccc(O)c(O)c2)C(C)(C)c2ccccc21	25% (inactive)
Oc1ccc(CCNc2c3ccccc3nc3ccccc23)cc1O	-2.38% (inactive)
O=C(Nc1ccc2c(c1)OCO2)c1c(F)c(F)c(F)c(F)c1F	2.74% (inactive)
Cc1ccc(OCC(=O)NNC(=O)C2CCN(c3ncnc4sc(C)c(C)c34)CC2)cc1	42% (inactive)
Cc1sc2ncnc(N3CCCCC3)c2c1C	5.45% (inactive)
CSc1ccccc1NC(=O)CN1c2ccccc2CC1C (configuration not stated)	7.66% (inactive)
CCOC(=O)Cc1csc(NC(=O)COc2ccccc2OCC)n1	-11.5% (inactive)
CCOC(=O)Cc1csc(NC(=O)CCSc2ccccc2)n1	5.94% (inactive)
COC(=O)CSc1ncnc2c1sc1nc(N3CCOCC3)c3c(c12)CCCC3	-2.32% (inactive)
COC(=O)c1ccc(CSc2ncnc3c2sc2nc(N4CCOCC4)c4c(c23)CCCC4)o1	-0.71% (inactive)
O=c1cnnc(Nc2ccc(Nc3ccccc3)cc2)[nH]1	14% (inactive)
CC(C)c1ccc(NC(=O)CCS(=O)(=O)c2cccc3nonc23)cc1	6.08% (inactive)
O=C(C1CCC1)N1CCN(S(=O)(=O)c2ccc(F)cc2)CC1	-11% (inactive)
CCOc1ccc(/C=C2/C(=N)N3OC(C)=CC3=NC2=O)cc1OC	2.41% (inactive)
CN(CCO)c1cc(N2CCCCC2)c2nonc2c1[N+](=O)[O-]	-7.07% (inactive)
CN(CCO)c1cc(N2CCC3(CC2)OCCO3)c2nonc2c1[N+](=O)[O-]	-10.9% (inactive)
Cc1cc(C)cc(NC(=O)CCn2c(=S)[nH]c3ccccc3c2=O)c1	3.81% (inactive)
Cc1cccc(OCCCCNCc2ccccc2)c1	0.71% (inactive)
Clc1ccc(Cl)c(OCCCCNCc2ccccc2)c1	6.87% (inactive)
COc1ccc(Br)cc1/C=C/c1ccc2cccc(O)c2n1	69.8% (inactive)
COc1cc(Br)c(/C=C/c2ccc3cccc(O)c3n2)cc1OC	15.4% (inactive)
On1c(-c2ccc(Cl)cc2)nc2ccccc21	67.2% (inactive)
COc1cc(CNn2nnnc2N)cc(Br)c1OCc1c(Cl)cccc1Cl	0.85% (inactive)
